High-throughput results (PubChem)
Shown are actives, neighbours in structure and some others; about 21% of the full set was active somewhere.
NS1 inh = influenza NS1 inhibition; AID 2326; 270,000 compounds, 0.4% hits; Potency, µM (doses to about 46.1 µM), for inactives: top-dose activity, positive = more growth; calls by dose curve; further: potency means the concentration at half of the fitted maximal effect; actives are rising curves; nearly all actives have a fitted effect of over 50% in size
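Compounds were scored for reversing the slow growth caused by influenza A NS1 in S. cerevisiae, measured by optical density at 600 nm. Assay medium contained 2% galactose at pH 6.0; NS1-free yeast of the same strain were the positive control.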
FBPA Giardia inh = blocks Giardia fructose-bisphosphate aldolase activity; purified Giardia FBPA; Potency, µM (highest dose often 59.6 µM), for inactives: at the highest dose activity, negative = inhibition, most hits filed as inhibitors; A8B2U2; 290,000 compounds, 0.71% hits; AID 2451; further: potency means the concentration at half of the fitted maximal effect; on the % scale 0 is the no-effect control and ±100 the full control effect; nearly all actives have a fitted effect of over 55% in size
Target sequence (A8B2U2 whole entry, looked up): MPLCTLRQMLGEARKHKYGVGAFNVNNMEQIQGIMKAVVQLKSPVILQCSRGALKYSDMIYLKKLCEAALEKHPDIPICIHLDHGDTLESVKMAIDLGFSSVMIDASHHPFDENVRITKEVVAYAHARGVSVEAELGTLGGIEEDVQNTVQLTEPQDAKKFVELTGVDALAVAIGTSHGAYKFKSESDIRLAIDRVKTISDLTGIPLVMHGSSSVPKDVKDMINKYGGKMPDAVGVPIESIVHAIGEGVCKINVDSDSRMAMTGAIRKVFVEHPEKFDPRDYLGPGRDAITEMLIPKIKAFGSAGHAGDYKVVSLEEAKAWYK
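Giardia FBPA (40 nM reagent) was preincubated 10 min at RT with compound (up to 57.5 uM final), then substrate plus GAPDH/TPI/NAD/arsenate coupling system with diaphorase/resazurin was added; resorufin fluorescence (525/598 nm) was read after 20 min.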
Cycloheximide cs = affects cycloheximide protein synthesis inhibition readout, counter-screen; cell reporter, cycloheximide protein synthesis inhibition counterscreen; max response, %; 300,000 compounds, 12% hits; in the data active means max response mostly above about 13%, no sharp cut-off; inactive means mostly below about 14%; further: read at 38.3 µM for the half of the compounds with a filed dose; 0% is about no effect
Pf growth 48h = inhibits P. falciparum growth in the first generation, 48 h; 310,000 compounds, 5.9% hits; P. falciparum luciferase growth in erythrocytes, 48 h; Potency, µM (top dose mostly 28.7 µM), for the others: at the highest dose activity change, negative = inhibition, actives largely listed as inhibitors; further: potency means the concentration at half of the fitted maximal effect; on the % scale 0 is the no-effect control and ±100 the full control effect
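Cell-based growth assay: transgenic P. falciparum expressing firefly luciferase, cultured in red cells within RPMI 1640 containing 0.5% w/v Albumax, 24 mM bicarbonate and gentamycin. A drop in luciferase activity indicates inhibition.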
Shiga inhibitor = inhibitors of Shiga toxin in Vero cells; Vero cells, Shiga toxin protein synthesis inhibition reporter; inhibition, % at 38.7 µM; 290,000 compounds, 9.2% hits; AID 2315; in the data active means inhibition mostly above about 28%, no sharp cut-off; inactive means mostly below about 43%; further: 0% is about no effect
Pf growth 96h = P. falciparum growth inhibition at 96 hours; P. falciparum luciferase reporter growth, 96 h; Potency, µM (highest dose often 28.7 µM), inactives show at the highest dose activity change, negative = inhibition, actives largely listed as inhibitors; 320,000 compounds, 6.9% hits; AID 504834; further: potency means the concentration at half of the fitted maximal effect; on the % scale 0 is the no-effect control and ±100 the full control effect
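Two-generation exposure (96 h) targets delayed-death phenotype. Reporter parasites carrying integrated firefly luciferase, in red cells at 2% hematocrit and 0.05% parasitemia final, kept at 37 C, 5% CO2; luminescence loss indicates inhibition.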
* hit, by the source's call; ? = inconclusive; / = no result shown; [ ] = dose if it differs, or a comment. Unless noted, the call rests on the fitted dose curve; in most records, active means well fitted curve in the direction sought with a large enough effect; inconclusive means small, poorly fitted or top-dose-only effect, or another doubt; inactive means no such curve, though single readings can be large; an effect the other way counts as inactive or inconclusive.

SMILES	NS1 inh	FBPA Giardia inh	Cycloheximide cs	Pf growth 48h	Shiga inhibitor	Pf growth 96h
O=C(/C=C/Nc1ccc(Br)cc1F)c1ccco1	-35%	-5%	12	312%	29	49%
O=C(NC1CC1)c1ccc(C2SCC(=O)N2Cc2ccccc2)cc1 (stereo not given)	/	4%	-1	?	14	?
Cc1ccc(SCc2nc(-c3ccccc3)no2)cc1	0%	-6%	28*	18%	12	2%
C[C@H](NS(=O)(=O)c1ccc2c(c1)OCCCO2)C(=O)N1CCN(c2ccc(F)cc2)CC1	/	/	/	-17%	/	?
COc1ccc(CC(=O)N2CCc3cc(OC)c(OC)cc3C2)cc1	-3%	3%	2	6%	2	-2%
CCS(=O)(=O)c1ccc(O)c(NC(=O)/C=C/c2ccccc2)c1	-3%	6%	28*	37%	73*	21%
NC(=O)CSc1oc(-c2ccco2)nc1S(=O)(=O)c1ccc(Br)cc1	2%	-13%	11	-13%	22	-4%
Cc1noc(C)c1-c1ccc2ncnc(Nc3ccc(F)cc3)c2c1	/	0%	/	/	/	/
CC(NC(=O)c1cc(COc2ccccc2)on1)c1nccs1 (stereo not given)	-15%	-5%	28*	60%	75*	?
CCN(CC(=O)Nc1c(F)cccc1F)C(=O)c1nn(C)c(=O)c2ccccc12	/	/	/	-24%	/	-27%
Cc1ccccc1Nc1oc(-c2ccccc2)nc1-c1cccs1	/	0%	/	/	/	/
Nc1nonc1-c1noc(CCCCCN2C(=O)c3ccccc3C2=O)n1	-3%	9%	75*	40%	148*	13µM*
O=C1CCC(C(=O)N2CCCCO2)CN1Cc1ccc(Cl)cc1 (stereo not given)	-2%	18%	12	50%	37	-4%
O=C(O)/C=C\C(=O)Nc1ccccn1	-7%	/	/	/	/	/
Cc1ccc(-n2nc3c(=O)n(CCCC(=O)N4CCCCC4)nc(C)c3c2C)cc1	-1%	/	-1	9.3µM*	-9	?
S=C(Nc1ccc(Nc2ccccc2)cc1)Nc1ccccn1	-1%	-3%	37*	?	100*	-35%[5.75 µM]
CCOC(=O)CN(C(=O)COc1nc(-c2ccccc2)cc(C)c1C#N)c1ccc(C)cc1	0%	2%	-2	13µM*	14	5.9µM*
CCCn1c(SCC(=O)Nc2ccc(NC(=O)CC)cc2)nc2c1c(=O)n(C)c(=O)n2C	?	17%	-7	?	-8	-3%
O=C(NNC(=O)c1csc(-c2cccnc2)n1)c1ccccc1	-4%	?	30*	?	18	10µM*
CN1CCCN([C@@H](c2ccccc2)c2ccc(Cl)cc2)CC1	/	3%[21.7 µM]	/	/	/	/
Cc1ccc(C(=O)NC=C(Cl)Cl)cc1	-9%	7%	26*	20%	84*	/
CCOc1ccc(Nc2nc(N3CCOCC3)nc(N3CCOCC3)n2)cc1	-10%	5%	-2	-27%	-3	4%
CCOC(=O)Cn1nnnc1CN(Cc1cccs1)Cc1cc2cc(C)ccc2[nH]c1=O	5%	0%	1	-15%	-5	/
Cc1[nH]c2ccccc2c1C(=O)CSc1cccc[n+]1[O-]	6%	-22%	-2	-25%	-9	?
Cc1cccn2c(=O)nc(SCC(=O)N3CCC(C)CC3)nc12	/	/	/	8%	/	24%
SMILES	NS1 inh	FBPA Giardia inh	Cycloheximide cs	Pf growth 48h	Shiga inhibitor	Pf growth 96h
Cc1ccccc1N1CCN(C2CCCN(C(=O)CCC(F)(F)F)C2)CC1 (stereo not given)	9%	4%	-1	4%	/	?
CC(Cc1ccccc1)NC(N)=O (stereo not given)	10%	2%	2	37%	-7	66%
O=C(CN1c2ccccc2Sc2ccccc21)NNC(=O)Nc1cccc(Cl)c1	-4%	1%	1	-8%	-14	-23%
c1ccc(CSc2ccc(-c3ccc4c(c3)OCO4)nn2)cc1	-17%	3%	27*	24%	38	162%
Cc1ccc2c(CN3CCN(S(=O)(=O)/C=C/c4ccccc4)CC3)cc(=O)oc2c1	?	-3%	2	?	-4	9.3µM*
CCC(=O)N/N=C(\C)CC(=O)Nc1ccc(F)cc1	/	1%	2	1%	18	-6%
Cc1cc2nc(-c3ccccn3)c(-c3ccccn3)nc2cc1C	-6%	-1%	18*	65%	30	67%
CC(=O)c1ccc(C(=O)N2CCCC(N3CCN(c4ccc(F)cc4)CC3)C2)s1 (stereo not given)	-65%	/	15	-9%	8	10%
CN1CCN(C2CCN(S(=O)(=O)c3ccc(C(C)(C)C)cc3)CC2)CC1	-4%	-5%	-3	1%	4	-2%
Cc1nn2c(NC(C)C)c3c(nc2c1-c1ccccc1)CCC3	-8%	-1%	-2	?	1	?
CCOc1ccc(-c2nnc(SCc3nc4ccccc4[nH]3)n2N)cc1	18%	14%	42*	?	82	/
O=C(Nc1cc2c(cc1Br)OCCCO2)c1ccccc1	3%	-8%	78*	119%	123*	88%
Cc1ccc(NC(=O)/C=C2\NC(=O)CS2)cc1	1%	-10%	45*	9%	62*	59%
O=c1[nH]c(CN2CCN(c3ccccc3)CC2)nc2scc(-c3ccccc3)c12	0%	4%	-5	?	-5	?
O=C(O)c1cc([N+](=O)[O-])ccc1C(=O)Nc1ccccc1	2%	0%	5	10%	-9	43%
N=c1sc2c(n1Cc1ccccc1)CCCC2	-2%	0%	-6	-15%	-8	65%
O=C(Nc1nccs1)C1CC=CCC1C(=O)OCC(F)(F)C(F)F (stereo not given)	/	/	/	-16%	/	-30%
COc1ccccc1NC(CC(=O)c1ccccc1)C(=O)OCC(=O)c1ccc(C)c(C)c1 (stereo not given)	-14%	-1%	40*	148%	37*	-14%
O=[N+]([O-])c1cccnc1NCCNc1ncc(C(F)(F)F)cc1Cl	7%	-8%	39*	188%	77*	96%
Cc1[nH]c2ccccc2c1C(=O)CSc1ccccc1	4%	-9%	28*	?	4	35%
